Screens deposited in PubChem by Sanford-Burnham Center for Chemical Genomics.
In the library only some 28% were active in any assay of this set; here they are far more common.
CYP2C19 inhib: human CYP2C19 inhibition. CYP2C19 Supersomes, luciferin-H EGE luminescence, 30 min. 96,000 tested, 21% active. inhibition, % at 5 µM;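 active = CYP2C19 inhibition above a set limit at 5 µM in the primary screen, cut at about 50% in these data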;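 also: plate controls were negative control wells for no effect and 2.5 mM tranylcypromine positive control for full effect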
CYP2C9 act: activators of human CYP2C9. 96,000 tested, 1.4% active. AID 1024. activation factor at 5 µM. recombinant CYP2C9, luciferin-H conversion, luminescence; active compounds read high; factor 1 = untreated enzyme, 0 = blocked;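 active = activation factor of 2 or more for CYP2C9 at a 5 µM dose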;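 also: 0 = sulfaphenazole-blocked wells and 1 = vehicle-only wells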
PTK2B oligo ant: blocks oligomerization of human Pyk2 in cells; Q293 cells, Pyk2 FERM NanoBiT luminescence; active compounds read low; z-score (the deposit names both 25 µM and 10 µM); 99,000 tested, 0.83% active; AID 1347419;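 active = Z-score of -3 or lower, scaled per plate to the spread of control and sample wells; inactive = z-score above -3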;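 also: negative z-score means lost luminescence so less FERM oligomerization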
Target sequence (Q14289 whole entry, looked up): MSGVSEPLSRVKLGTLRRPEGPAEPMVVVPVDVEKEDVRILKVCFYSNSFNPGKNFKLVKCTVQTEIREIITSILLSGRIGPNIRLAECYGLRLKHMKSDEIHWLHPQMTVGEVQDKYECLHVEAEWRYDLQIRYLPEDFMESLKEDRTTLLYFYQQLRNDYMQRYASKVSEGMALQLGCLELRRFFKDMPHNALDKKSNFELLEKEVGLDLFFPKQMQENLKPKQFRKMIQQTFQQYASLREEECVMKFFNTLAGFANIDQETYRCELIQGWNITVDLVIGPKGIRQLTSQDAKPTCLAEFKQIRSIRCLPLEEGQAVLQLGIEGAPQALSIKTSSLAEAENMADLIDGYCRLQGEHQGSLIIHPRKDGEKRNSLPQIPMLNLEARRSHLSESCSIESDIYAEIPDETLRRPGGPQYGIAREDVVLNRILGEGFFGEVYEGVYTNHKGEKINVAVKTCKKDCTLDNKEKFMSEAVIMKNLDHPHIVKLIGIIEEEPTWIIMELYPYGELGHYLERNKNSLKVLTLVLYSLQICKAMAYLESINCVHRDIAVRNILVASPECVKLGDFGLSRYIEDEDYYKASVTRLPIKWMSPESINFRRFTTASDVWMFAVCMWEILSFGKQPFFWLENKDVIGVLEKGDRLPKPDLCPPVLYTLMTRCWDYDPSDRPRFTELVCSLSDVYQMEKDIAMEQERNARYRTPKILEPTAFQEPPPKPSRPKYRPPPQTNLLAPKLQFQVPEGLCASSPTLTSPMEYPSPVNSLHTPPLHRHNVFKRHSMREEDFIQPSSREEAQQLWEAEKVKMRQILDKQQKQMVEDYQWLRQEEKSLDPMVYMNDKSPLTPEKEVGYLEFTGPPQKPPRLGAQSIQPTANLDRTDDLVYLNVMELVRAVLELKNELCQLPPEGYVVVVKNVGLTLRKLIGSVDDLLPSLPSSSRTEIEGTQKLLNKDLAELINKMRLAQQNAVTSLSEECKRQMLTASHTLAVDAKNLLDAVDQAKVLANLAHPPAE
CYP2C9 inh: human CYP2C9 inhibition; inhibition, % at 5 µM; P11712; 96,000 tested, 20% active; CYP2C9 Supersomes, luciferin-H conversion, luminescence;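 active = blocking of liver enzyme CYP2C9 beyond about 50% at 5 µM, limit read from the data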
CYP2C19 act: increases human CYP2C19 enzyme activity | P33261 | recombinant CYP2C19, luciferin-H EGE luminescence; active compounds read high; 0 = fully inhibited enzyme, 1 = untreated enzyme | activation factor at 5 µM | 96,000 tested, under 10 active | AID 1025;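 active = activation factor of at least 2 at 5 µM in the primary screen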;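 also: 0 = wells with 2.5 mM tranylcypromine and 1 = vehicle-only wells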
Active calls of the source: *.

For CC(C)c1cc(-c2n[nH]c(=S)n2Cc2ccccc2)cs1 the results were CYP2C19 inhib 7.0, CYP2C9 act 0.6, PTK2B oligo ant -0.92, CYP2C9 inh 39.8 and CYP2C19 act 0.9.
For CN(C)S(=O)(=O)c1ccc(/C(O)=C2/C(=O)C(=O)N(Cc3cccnc3)C2c2ccncc2)cc1 (stereo not drawn) the results were CYP2C19 inhib 22.6, CYP2C9 act 0.6, PTK2B oligo ant 1.47, CYP2C9 inh 37.7 and CYP2C19 act 0.8.
Screening CCOC(=O)CNC(=O)c1cn(CC)c(=O)c2cc(OC)c(OC)cc12 returned CYP2C19 inhib -4.9, CYP2C9 act 1, PTK2B oligo ant -0.32, CYP2C9 inh -4.7 and CYP2C19 act 1.
For O=C(O)Cc1ccc(C(=O)c2ccccc2F)s1 the results were CYP2C19 inhib 50.2*, CYP2C9 act 1, PTK2B oligo ant -0.59, CYP2C9 inh -4.8 and CYP2C19 act 0.5.
COCCNC(=O)C1(C)Oc2ccccc2NC1=O (stereo not drawn) was read as CYP2C19 inhib 9.5, CYP2C9 act 0.9, PTK2B oligo ant -0.52, CYP2C9 inh 11.2 and CYP2C19 act 0.9.
Screening CCn1c(SCC(=O)NC(C)(C)C)nnc1-c1ccccn1 returned CYP2C19 inhib 73.2*, CYP2C9 act 0.8, PTK2B oligo ant 0.78, CYP2C9 inh 23.3 and CYP2C19 act 0.3.
`O=C(NCc1cccnc1)NC(C(F)(F)F)C(F)(F)F` gave CYP2C19 inhib 66.4*, CYP2C9 act 0.6, PTK2B oligo ant 0.23, CYP2C9 inh 36.7 and CYP2C19 act 0.3.
Screening COc1cccc(NC(=O)N(CCCN2CCOCC2)C(C)c2cc3ccccc3o2)c1 (stereo not drawn) returned CYP2C19 inhib 46.4, CYP2C9 act 0.5, PTK2B oligo ant 0.38, CYP2C9 inh 51.6* and CYP2C19 act 0.5.
For CC(C)(C)c1ccc(S(=O)(=O)N2C=CC(C(F)(F)F)=NCC2)cc1 the results were CYP2C19 inhib 86.2*, CYP2C9 act 0.9, PTK2B oligo ant -0.24, CYP2C9 inh 11.9 and CYP2C19 act 0.1.
For O=C1C2C(C(=O)N1CCc1ccccc1)C1C=CC2C12CC2 (stereo not drawn) the results were CYP2C19 inhib 92.0*, CYP2C9 act 0.7, PTK2B oligo ant 0.55, CYP2C9 inh 29.3 and CYP2C19 act 0.1.
CCOC(=O)c1ccc(NC(=O)CCc2nc(-c3ccccc3)no2)cc1 was read as CYP2C19 inhib 5.9, CYP2C9 act 0.5, PTK2B oligo ant -0.23, CYP2C9 inh 50.3* and CYP2C19 act 0.9.
`Clc1cccc(Cl)c1-c1nnc2cccc(Cl)n12` gave PTK2B oligo ant -0.33.
Screening CCC(C)NC(=O)c1ccccc1NS(=O)(=O)c1ccc(OC)c(OC)c1 (stereo not drawn) returned CYP2C19 inhib 79.6*, CYP2C9 act 1.4, PTK2B oligo ant -0.16, CYP2C9 inh -35.2 and CYP2C19 act 0.2.
`COc1cc([N+](=O)[O-])ccc1NC(=O)CCCOc1cccc(C)c1` gave CYP2C19 inhib 37.9, CYP2C9 act 0.8, PTK2B oligo ant 0.02, CYP2C9 inh 19.2 and CYP2C19 act 0.6.
`O=C(O)CNS(=O)(=O)c1cc(Cl)c(Cl)cc1Cl` gave CYP2C19 inhib 14.3, CYP2C9 act 1.1, PTK2B oligo ant 0.14, CYP2C9 inh -14.4 and CYP2C19 act 0.9.
`COc1ccc(C2C(C(N)=O)=C(C)Nc3nc(-c4ccccc4Cl)nn32)c(OC)c1` (stereo not drawn) gave CYP2C19 inhib 23.8, CYP2C9 act 1, CYP2C9 inh 2.9 and CYP2C19 act 0.8.
`COc1ccc(-c2c(C#N)c(SCc3c(C)noc3C)nc3c2C(=O)CC(C)(C)C3)cc1` gave CYP2C19 inhib 4.8, CYP2C9 act 0.6, PTK2B oligo ant -0.89, CYP2C9 inh 42.6 and CYP2C19 act 1.
For CCc1ccccc1NC1=NCC(=O)N1Cc1ccc2c(c1)OCO2 the results were PTK2B oligo ant -1.8.
`Cc1nn(-c2ccccc2)c2c1C1(C(=O)N(C)c3ccccc31)C(C#N)=C(N)O2` (stereo not drawn) gave CYP2C19 inhib 15.2, CYP2C9 act 0.4, PTK2B oligo ant -1.44, CYP2C9 inh 55.6* and CYP2C19 act 0.8.
O=C(CCN1CCc2ccccc2C1)c1ccc2c(c1)OCCO2 was read as CYP2C19 inhib 18.1, CYP2C9 act 0.8, PTK2B oligo ant 0.62, CYP2C9 inh 16.2 and CYP2C19 act 0.8.
COc1ccc(CNC(=O)CCc2c(C)nc3ncnn3c2C)cc1 was read as CYP2C19 inhib -11.3, CYP2C9 act 1.1, PTK2B oligo ant -0.27, CYP2C9 inh -5.1 and CYP2C19 act 1.1.
`COc1ccc(OC)c(C(c2nnnn2C2CCCC2)N2CCN(c3ccccc3F)CC2)c1` (stereo not drawn) gave CYP2C19 inhib 95.0*, CYP2C9 act 0.1, PTK2B oligo ant -3.82*, CYP2C9 inh 93.5* and CYP2C19 act 0.1.
CCC1(C)Cc2c(sc3nn[nH]c(=O)c23)CO1 (stereo not drawn) was read as CYP2C19 inhib 11.2, CYP2C9 act 0.9, PTK2B oligo ant 0.62, CYP2C9 inh 12.5 and CYP2C19 act 0.9.
`COc1ccc(/C=N/NC(=O)c2ccn[nH]2)cc1COc1ccc(F)cc1` gave CYP2C19 inhib 26.9, CYP2C9 act 0.8, PTK2B oligo ant -3.16*, CYP2C9 inh 19.3 and CYP2C19 act 0.7.
COc1cc(-c2nnc(-c3ccc(S(=O)(=O)c4ccccc4)cc3)o2)cc(OC)c1OC was read as CYP2C19 inhib 61.4*, CYP2C9 act 0.4, PTK2B oligo ant -0.57, CYP2C9 inh 60.9* and CYP2C19 act 0.4.
For Cc1ccc2c(c1)c1cccc3c1n2CCN3CCC(N)=O the results were CYP2C19 inhib 30.8, CYP2C9 act 0.3, PTK2B oligo ant -0.28, CYP2C9 inh 74.5* and CYP2C19 act 0.7.
`COc1ccc(/C=N/Nc2ncnc3scc(-c4ccccc4)c23)cc1OC` gave CYP2C19 inhib 18.6, CYP2C9 act 1.2, PTK2B oligo ant -1.92, CYP2C9 inh -16.3 and CYP2C19 act 0.8.
COC(=O)n1ccc(C(=O)Nc2ccccc2F)n1 was read as CYP2C19 inhib 4.4, CYP2C9 act 0.9, PTK2B oligo ant 1.06, CYP2C9 inh 7.2 and CYP2C19 act 1.
For Cc1occc1-c1nnc(SCC(=O)Nc2ccccc2-c2ccccc2)n1C the results were CYP2C19 inhib 76.5*, CYP2C9 act 0.2, PTK2B oligo ant -0.14, CYP2C9 inh 76.1* and CYP2C19 act 0.2.
`COc1cccc(-c2cn3nc4c(nc3n2)CCCC4)c1` gave CYP2C19 inhib 95.7*, CYP2C9 act 0.5, PTK2B oligo ant -0.47, CYP2C9 inh 50.4* and CYP2C19 act 0.
For CCOC(=O)c1cc(-c2ccccc2)sc1NC(=O)CN1C(=O)NC(CC)(c2ccccc2)C1=O (stereo not drawn) the results were CYP2C19 inhib 30.5, CYP2C9 act 0.1, PTK2B oligo ant -0.74, CYP2C9 inh 88.7* and CYP2C19 act 0.7.
Screening FC(F)(F)C(Oc1nc(NC2CCCCC2)nc(N2CCOCC2)n1)C(F)(F)F returned CYP2C19 inhib 15.7, CYP2C9 act 0.7, PTK2B oligo ant 0.14, CYP2C9 inh 27.1 and CYP2C19 act 0.8.
